Screening data deposited in PubChem by National Center for Advancing Translational Sciences (NCATS).
SARS PLpro yeast: inhibitors of SARS-CoV papain-like protease in yeast | S. cerevisiae expressing SARS-CoV PLpro, growth rescue | hit rate 0.19% among 330,000 | Potency, µM (series often up to 32.9 µM), inactives show top-dose activity, positive = growth rescue, usual class: activators; calls by dose curve; further: 0% is about no effect; nearly all actives have a fitted effect of over 55% in size
Pf growth 48h: inhibits P. falciparum growth in the first generation, 48 h. P. falciparum luciferase growth in erythrocytes, 48 h. Potency, µM (titrated, usually from 28.7 µM), inactives show at the top dose activity change, negative = inhibition, usual class: inhibitors. hit rate 5.9% among 310,000. AID 504832; further: on the % scale 0 is the no-effect control and ±100 the full control effect
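In quantitative HTS format, infected erythrocytes bearing luciferase-reporter parasites were treated for a single generation at 37 C. Luminescence after adding detection reagent served as the growth measure.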
AMA1-RON2 inh: inhibitors of Plasmodium falciparum AMA1-RON2 interaction; hit rate 0.2% among 360,000; AlphaScreen AMA1-biotinylated RON2 peptide binding; Potency, µM (top dose mostly 58.2 µM), without a hit: at the highest dose activity change, negative = inhibition, most hits filed as inhibitors;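 further: 0% = vehicle wells and -100% = peptide control; nearly all actives have a fitted effect of over 45% in size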
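AMA1 (3D7) with his tag at 25 nM final met compounds first, then biotinylated RON2 peptide at 25 nM; detection used donor plus acceptor beads, 10 µg/mL apiece, read by AlphaScreen after 30 min at room temperature.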
Pf growth 96h: inhibits malaria parasite growth, 96 h | Potency, µM (highest dose often 28.7 µM), for inactives: top-dose activity change, negative = inhibition, most hits filed as inhibitors | P. falciparum luciferase reporter growth, 96 h | AID 504834 | hit rate 6.9% among 320,000; further: on the % scale 0 is the no-effect control and ±100 the full control effect
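Parasite growth measured via integrated firefly luciferase reporter in P. falciparum. Infected erythrocytes at 2% hematocrit, 0.05% parasitemia final were treated 96 hours at 37 C under 5% CO2, and luminescence was read.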
HCV inh: inhibitors of hepatitis C virus infection. Huh7.5.1 HCVcc-Cre infection, luciferase reporter, 44 h. Potency, µM (top dose mostly 41.8 µM), for inactives: at the highest dose activity change, negative = inhibition, hits mostly inhibitors. hit rate 3.4% among 340,000; further: on the % scale 0 is the no-effect control and ±100 the full control effect
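Cells (1,000/well) were plated 4 h before compound, then infected with HCVcc-Cre virus (~0.5 moi). After 44 h further culture, infection was read as luciferase luminescence following a 15 min substrate incubation at room temperature.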
NS1 inh: influenza NS1 inhibition; Potency, µM (top dose mostly 46.1 µM), for inactives: at the highest dose activity, positive = more growth; hit rate 0.4% among 270,000; AID 2326; calls by dose curve; further: actives are rising curves; nearly all actives have a fitted effect of over 50% in size
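S. cerevisiae expressing influenza A NS1, grown in glucose, washed, then diluted 1:100 into pH 6.0 -URA galactose medium with 23 nl compound. Growth recovery read as OD600; NS1-free strain serves as control.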
An asterisk follows results filed as active; i = inactive; u = inconclusive; x = no result given. The list is not random: actives were taken first. Their share in the collection is about 12%. Unless noted, the call rests on the fitted dose curve; in most records, active means well fitted curve in the direction sought with a large enough effect; inconclusive means small, poorly fitted or top-dose-only effect, or another doubt; inactive means no such curve, though single readings can be large; an effect the other way counts as inactive or inconclusive. Potency means the concentration at half of the fitted maximal effect.

SMILES	SARS PLpro yeast	Pf growth 48h	AMA1-RON2 inh	Pf growth 96h	HCV inh	NS1 inh
COc1ccc(N2CCN(C(=O)c3cccc(N4C(=O)C5CC=CC(C)C5C4=O)c3)CC2)cc1 (stereo not drawn)	5.5%	21.5%	-2.3%	43.4%	x	2.1%
Cc1ccc(NCc2nc3ccccc3n2C)cc1C	-4.6%	176.0%	0.0%	-21.1%	6.4%	-9.5%
CCC(C)Sc1cc(-c2nc3ccccn3c2NC2CCCCC2)ccc1OC (stereo not drawn)	-13.6%	4.15µM*	-9.9%	u	u	x
COc1ccc(C2=NOC(CNC(N)=S)C2)cc1 (stereo not drawn)	-3.4%	i	-4.2%	2.62µM*	-3.5%	x
CN(C)c1ccc(C=c2c3cc(O)ccc3n3c2cc(-c2ccccc2)[n+]3C)cc1	x	x	14.1µM*	x	u	x
COc1cc(CN(C)C(C)C(=O)Nc2ccc([N+](=O)[O-])cc2Cl)ccc1OC(F)F (stereo not drawn)	26.6%	13.1µM*	1.7%	u	u	-15.4%
Fc1ccc(CNc2ncnc3cc(Cl)ccc23)cc1	-6.3%	u	6.2%	u	10µM*	-49.4%
O=C1NC[C@@H](Cc2ccc(O)cc2)N(CCc2cccc3ccccc23)C1=O	1.2%	u	13.1%	u	6.6%	-0.7%
CCOc1ccc(CCNC(=O)COC(=O)c2cccc(S(=O)(=O)N3CCOCC3)c2)cc1OCC	2.7%	9.28µM*	-4.3%	u	10.1%	x
Cn1ncc2c(N3CCN(c4ccc(Cl)c(Cl)c4)CC3)ncnc21	-0.1%	9.28µM*	-15.0%	u	u	-0.8%
COc1ccc(NC(=O)CS(=O)CC(=O)Nc2cccnc2)cc1 (stereo not drawn)	-3.3%	10.4%	3.4%	-1.9%	8.6%	-4.6%
COCc1ccc(CN2CCc3c([nH]c4ccccc34)C2CC(C)C)o1 (stereo not drawn)	0.1%	u	-0.2%	6.57µM*	-1.5%	28.2%
COc1ccc(CN2CCN(CCc3ccccc3)C(CCO)C2)cc1Cn1cncn1 (stereo not drawn)	1.0%	5.22µM*	-9.5%	u	-18.5%	-2.3%
Cc1cc(N2CCOCC2)nc2ccc(NC(=O)CCC(=O)N3CCN(c4cccc(C(F)(F)F)c4)CC3)cc12	0.7%	4.65µM*	5.5%	0.2%	11.2µM*	1.4%
Cc1c(C(=O)NNC(=S)NCc2ccc(Cl)cc2)oc2ccccc12	2.8%	-1.2%	24.9%	-13.6%	-5.7%	5.6%
O=C(NCC1CCCO1)c1cncc(Br)c1 (stereo not drawn)	1.1%	u	-4.8%	25.1%	12.2%	x
COc1cc(OC)c2c(C)cc(=O)oc2c1C(CCN1CCOCC1)c1ccc2c(c1)OCO2 (stereo not drawn)	0.0%	u	-12.6%	u	u	-3.9%
CC1CCN(S(=O)(=O)c2ccc(C(=O)Nc3nnc(C4CC4)o3)cc2)CC1	13.2%	u	56.6%	u	u	-95.9%
COc1ccc([C@H]2CC(=O)C=C(c3cccc(Cl)c3O)C2)cc1OC	-1.8%	u	-11.5%	9.28µM*	-24.1%	x
CC1(C)Cc2c(cnn2-c2cccc(F)c2)C(NC(=O)C2CCOCC2)C1 (stereo not drawn)	2.3%	-17.3%	-5.7%	u	13.8%	16.2%
O=C(COC(=O)C1CCN(S(=O)(=O)c2ccccc2)CC1)NCCc1ccccc1	-0.5%	25.5%	4.3%	-9.2%	11.0%	x
CCSc1nc(N2CCOCC2)c2c(c1C#N)CC(C)(C)N(C)C2	-1.3%	x	0.6%	5.22µM*	-4.5%	9.3%
CCOC(=O)CN1CC23C=CC(O2)C(C(=O)Nc2ccc(C(C)=O)cc2)C3C1=O (stereo not drawn)	7.4%	-1.5%	0.0%	11.7µM*	-23.2%	-15.6%
CC(NC(=O)C1CCN(S(=O)(=O)c2cc([N+](=O)[O-])ccc2Cl)CC1)c1ccccc1 (stereo not drawn)	-9.0%	-13.6%	13.4%	-8.1%	1.0%	9.0%
Cc1ccc(-c2csc(NC(=O)c3ccc(F)cc3)c2C(=O)O)cc1	-4.0%	5.4%	5.6%	2.8%	18.8%	-50.4%
CCN(CC(=O)Nc1c(F)cccc1F)C(=O)Cc1sc(C)nc1-c1ccc(F)cc1	2.4%	u	7.4%	2.8%	-0.6%	x
COc1ccc(-c2nc(N)nc(C(F)(F)F)c2-c2ccccc2OC)c(O)c1	0.2%	u	5.4%	u	u	-15.1%
CC(/C=C/c1cccc(Oc2ccc(F)cc2)c1)N(O)C(N)=O (stereo not drawn)	x	x	x	x	x	-37.0%
Cc1ccc(C)c(C(=O)CCC(=O)Nc2ccc(N3CCN(C)CC3)cc2C)c1	-2.6%	x	4.5%	x	u	x
